We go through 61 compounds from PubChem BioAssay AID1626 (SRMLSC, 2009).

About 2,000 (0.91%) of roughly 220,000 compounds were called active. Inconclusive results (about 2%) are left out. Cut-off read from the data, not from the text of the source: inconclusive = inhibition above about 80% without an active follow-up result; inactive = below that; test concentration not stated here. The list is a sample of the results. Entries with a potency or affinity are not part of this list.

The assay can be described thus: M. tuberculosis H37Rv growth inhibitors, H37Rv strain (AID 1626).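 Note: bacteria incubated seven days before Alamar blue readout; 0% = bacteria only wells and 100% = bacteria with antibiotic wells.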 The note with it: stronger effect = higher value, concentration not given here.
Consider `Cc1ccc(NC(=O)CSCC#N)cc1`, for which the inhibition is -3.07% (inactive).
As to `CC(=O)Nc1ccc(S(=O)(=O)NCCC(=O)Nc2ccc(C)c(Cl)c2)cc1`, the inhibition is 1.88% (inactive).
Turning to `Cc1ccc(S(=O)(=O)NCCC(=O)Nc2ccc(Cl)c(Cl)c2)cc1C`, the inhibition is 68.7% (inactive).
As for `N#CCSCC(=O)Nc1ccc(Cl)cc1`, the figure is -6.68% (inactive).
Take `O=C(Nc1cccc(S(=O)(=O)NC2=NCCCCC2)c1)c1cc(-c2ccncc2)nc2ccccc12`: the inhibition was 5.09% (inactive).
Consider `CNc1nc(N)c(C(=O)C23CC4CC(CC(C4)C2)C3)s1`, for which the inhibition was 7.78% (inactive).
As to `CC1CN(c2ncc(/C=N/NC(=O)c3ccccc3O)s2)CC(C)O1` (stereo unspecified), the inhibition is 48% (inactive).
As for `c1ccc(OCCOCCN2CCOCC2)cc1`, the figure is 8.38% (inactive).
The result for `OCCOCCN1CCN(C(c2ccccc2)c2ccc(Cl)cc2)CC1` (stereo unspecified) reads -10.7% (inactive); that for `O=C(NN1CCN(Cc2ccccc2)CC1)c1ccc(Cl)cc1`, -1.31% (inactive); that for `CCOC(=O)c1cccc(COC(=O)c2cccc(-c3nnc(-c4ccccc4)o3)c2)c1`, 2.8% (inactive).
Turning to `O=C(COc1cc(O)c2c(=O)cc(-c3ccccc3)oc2c1)c1ccccc1`, the inhibition was -4.52% (inactive).
The result for `CCOC(=O)Cc1nnc(-c2ccccc2)o1` reads -3.07% (inactive); that for `CCOC(=O)c1cc(=O)c2ccc(OCC(=O)Nc3ccccc3)cc2o1`, 3.25% (inactive); that for `CCc1ccc(C(=O)COC(=O)c2ccc(-c3nnc(-c4ccccc4)o3)cc2)cc1`, -8.3% (inactive).
As for `CCOc1ccc(-c2nnc(-c3ccccc3)o2)cc1`, the figure is 8.69% (inactive); as for `CC(C)(C)OC(=O)COc1cc(O)c2c(=O)cc(-c3ccccc3)oc2c1`, 5.56% (inactive); as for `NC(=O)COc1ccc2oc(-c3ccccc3)cc(=O)c2c1`, 1.94% (inactive).
As for `C#CCn1c(=NC(=O)c2ccc(Br)s2)sc2cccc(OC)c21`, the figure is 49.8% (inactive); as for `CCn1c(=O)cc(SCC(=O)N2CCN(c3ccccc3OC)CC2)c2ccccc21`, -4.03% (inactive).
With `COP(=O)(NC(=O)C(Cl)(Cl)Cl)OC`, the inhibition was -4.54% (inactive).
The result for `Cc1ccc(SCC(=O)Nc2ccc(N3CCN(c4ccccc4)CC3)c(F)c2)cc1` reads 3.11% (inactive).
As for `CS(=O)(=O)NCCNc1ccc(C(F)(F)F)cc1[N+](=O)[O-]`, the figure is -3.33% (inactive).
As for `COc1ccc(C2CC(=O)C(C=NCCO)=C(O)C2)cc1OC` (stereo unspecified), the figure is -9.01% (inactive); as for `CN(CCc1cnn(C)c1)Cc1cn[nH]c1-c1ccc(-c2ccccc2)cc1`, 3.7% (inactive).
`Cc1c(NC(=O)/C(=C\c2ccccc2)NC(=O)c2ccccc2)c(=O)n(-c2ccccc2)n1C`: the inhibition is -13.7% (inactive).
The result for `COc1ccc(OCC(=O)N/N=C2\CCCc3ccccc32)cc1` reads 1.63% (inactive); that for `O=C(NNS(=O)(=O)c1ccccc1Cl)c1nn(-c2ccc(F)cc2)ccc1=O`, 2.66% (inactive); that for `CC(Oc1ccc2c(-c3ccccc3)cc(=O)oc2c1)C(=O)O` (stereo unspecified), -19.3% (inactive).
The result for `O=C(O)COc1ccc2c(-c3ccccc3)cc(=O)oc2c1` reads -6.46% (inactive); that for `O=C(O)C(Oc1ccc2c(-c3ccccc3)cc(=O)oc2c1)c1ccccc1` (stereo unspecified), -7.84% (inactive).
As for `CCOc1ccc(-c2nnc(-c3ccncc3)o2)cc1`, the figure is 7.35% (inactive).
Regarding `CCOc1ccc(-c2nnc(-c3ccc(OC)cc3)o2)cc1`, the inhibition was 3.3% (inactive).
The result for `CCOC(=O)C(Oc1ccc2c(-c3ccccc3)cc(=O)oc2c1)c1ccccc1` (stereo unspecified) reads 15.1% (inactive); that for `N#Cc1ccc(NC(=O)c2cc(-c3cccs3)on2)cc1`, -3.45% (inactive); that for `Cc1cc(C(=O)CSc2nnc(-c3ccc(Cl)cc3)n2C)c(C)n1CC1CCCO1` (stereo unspecified), -5.79% (inactive).
As for `CCn1c(=O)c(=O)[nH]c2cc(C(=O)NC3CCCC3)ccc21`, the figure is -14.3% (inactive).
As for `COC(=O)c1cc(C)nc(Sc2ccccc2NC(C)=O)n1`, the figure is -6.62% (inactive); as for `COc1ccc(-c2cnc(N)nc2-c2ccc(OC)cc2O)cc1`, -8.12% (inactive); as for `Nc1ncc2c(n1)-c1ccccc1CC2`, 4.21% (inactive).
`Cc1csc(NC(=O)CSc2ccc(-c3ccccc3)nn2)n1`: the inhibition is -4.14% (inactive).
Consider `Cc1ccc(-c2ccc(SCC(=O)Nc3cc(C)on3)nn2)cc1`, for which the inhibition was 1.42% (inactive).
For the compound `CCOC(=O)c1ccccc1NC(=O)CSc1ccc(-c2cccnc2)nn1`, the inhibition is 1.73% (inactive).
As for `CC(=O)Nc1cccc(NC(=O)CSc2ccc(-c3ccccn3)nn2)c1`, the figure is 5.52% (inactive); as for `Cc1nnc(NC(=O)CSc2ccc(-c3ccccn3)nn2)s1`, -8.09% (inactive).
In the case of `Cc1nonc1NC(=O)CSc1ccc(-c2ccccc2)nn1`, the inhibition was 29.3% (inactive).
The result for `CCOC(=O)c1ccc(NC(=O)CSc2ccc(-c3ccncc3)nn2)cc1` reads 78% (inactive).
As to `Cc1ccc(CNC(=O)CSc2ccc(-c3ccccn3)nn2)cc1`, the inhibition is 9.75% (inactive).
As for `CC(C)CNC(=O)c1cccc(NC(=O)C(C)Oc2ccccc2)c1` (stereo unspecified), the figure is 9.89% (inactive); as for `COc1cc(CNC2CCCCCC2)cc(OC)c1`, 9.94% (inactive).
As for `Cc1nc(-c2ccc(Cl)cc2)sc1C(=O)NNC(=O)C(C)C`, the figure is -5% (inactive).
`CCC1CCCCN1C(=O)COc1c(Br)cc(Br)c2cccnc12` (stereo unspecified): the inhibition was -13.3% (inactive).
As for `CCn1nc(C(=O)Nc2ccc(S(=O)(=O)Nc3ncccn3)cc2)c2ccccc2c1=O`, the inhibition was 1.39% (inactive).
The result for `CCN(CC)S(=O)(=O)c1cc(NC(=O)COC(=O)CCc2nc3ccccc3s2)ccc1C` reads 0.37% (inactive).
The result for `CCOc1ccc(NC(=O)Cn2c(=O)n(CC3CCCO3)c(=O)c3ccccc32)cc1` (stereo unspecified) reads 0.09% (inactive); that for `COc1cccc2cc(C(N)=O)/c(=N/NC(=O)COc3ccc(Cl)cc3)oc12`, 1.32% (inactive); that for `CC(C)c1ccc(NC(=O)COc2nnc(-c3cccs3)c(-c3cccs3)n2)cc1`, 3.94% (inactive).
As for `O=C(CSc1ccccn1)c1ccc(F)cc1`, the figure is -5.01% (inactive); as for `O=C(CSc1ccc(-c2ccccn2)nn1)c1ccc([N+](=O)[O-])cc1`, 9.1% (inactive); as for `CCC(Sc1nc2ccccc2c(=O)[nH]1)C(=O)Nc1ccc(C(C)=O)cc1` (stereo unspecified), 10.9% (inactive).
`CCOC(=O)C(NCc1ccccc1OC)(NC(C)=O)C(F)(F)F` (stereo unspecified): the inhibition was -3.95% (inactive).
